Test results as given in PubChem BioAssay (Tox21).
Results filed as inconclusive are left out. A number with no mark means an inactive call. Active and inactive are the calls of the source. Calls come from the whole dose curve; as a rule, active = well fitted curve in the direction sought with a large enough effect in the repeat runs; inconclusive = weak or mixed curves; inactive = no such curve, though single readings can be large; an effect the other way counts as inactive or inconclusive.

biological target: Luciferin 4-monooxygenase (Photinus pyralis) (UniProt P08659); experiment: qHTS assay to identify small molecule inhibitors of firefly luciferase (AID 1224835); note: nearly all actives have a fitted effect of over 25% in size; conditions: purified P. pyralis luciferase, luminescence inhibition; series mostly up to 115 µM; activity change, negative = inhibition: at the top concentration
Outline: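 Inhibition of purified Photinus luciferase is measured by luminescence. Substrate levels (D-luciferin, ATP) sit at their KM values. Each compound is tested in a concentration series.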
% is set by controls: 0 for no effect and ±100 for the full control effect; potency is the fitted concentration of half-maximal effect.

Sequence of Luciferin 4-monooxygenase (Photinus pyralis) (P08659 whole entry, looked up): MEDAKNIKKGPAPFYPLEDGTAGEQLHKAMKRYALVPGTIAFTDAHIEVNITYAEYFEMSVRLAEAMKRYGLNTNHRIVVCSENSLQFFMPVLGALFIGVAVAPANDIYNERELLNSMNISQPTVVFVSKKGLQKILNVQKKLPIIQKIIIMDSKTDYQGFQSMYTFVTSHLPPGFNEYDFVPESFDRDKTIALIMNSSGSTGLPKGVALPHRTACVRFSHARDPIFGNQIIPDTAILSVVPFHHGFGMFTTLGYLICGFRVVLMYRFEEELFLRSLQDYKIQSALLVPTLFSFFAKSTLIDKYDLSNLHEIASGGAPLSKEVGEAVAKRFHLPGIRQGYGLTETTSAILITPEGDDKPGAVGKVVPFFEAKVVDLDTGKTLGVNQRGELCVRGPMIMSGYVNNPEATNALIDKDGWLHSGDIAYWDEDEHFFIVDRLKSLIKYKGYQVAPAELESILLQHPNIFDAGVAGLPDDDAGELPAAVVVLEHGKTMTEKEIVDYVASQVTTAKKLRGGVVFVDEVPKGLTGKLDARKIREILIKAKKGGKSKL

Compound	activity change, negative = inhibition	Potency
CCc1cc2c(s1)-n1c(C)nnc1CN=C2c1ccccc1Cl	1.92% [at 52.9 µM]	
CNNC	-0.146%	
COc1cccc2c1cc([N+](=O)[O-])c1c(C(=O)O)cc3c(c12)OCO3		71 µM (active)
CC(N)=S	-0.183%	
CCCSC(=O)N(CCC)CCC	2.35%	
CCN(Cc1ccc(Cl)nc1)/C(=C/[N+](=O)[O-])NC	4.2% [at 52.9 µM]	
NC1=NC(=O)C(c2ccccc2)O1 (stereo unspecified)	0.471% [at 52.9 µM]	
O=C(CCN1CC1)OCC(CO)(COC(=O)CCN1CC1)COC(=O)CCN1CC1	8.88%	
CCOC(=O)N(C)C(=O)CSP(=S)(OCC)OCC	0.588%	
CCCCOC(=O)c1ccccc1N		40.1 µM (active)
COc1cc(OC)nc(NC(=O)NS(=O)(=O)c2ncccc2C(=O)N(C)C)n1	5.64%	
COC(=O)C(c1ccccc1)C1CCCCN1 (stereo unspecified)	3.5%	
ClC(Cl)(Cl)C(Cl)(Cl)Cl	4.18%	
CCOP(=S)(OCC)SCSP(=S)(OCC)OCC	1.77%	
CC(=O)Nc1cc([As](=O)(O)O)ccc1O	-1.15% [at 52.9 µM]	
CNC(=O)N(C)c1nc2ccccc2s1		35.6 µM (active)
COc1cc(OC)nc(Sc2cccc(Cl)c2C(=O)O)n1	0.0002%	
Nc1cc(Cl)ccc1O	-9.8%	
CCC(=O)C(CCN(C)C)(c1ccccc1)c1ccccc1	1.83% [at 52.9 µM]	

Compound	activity change, negative = inhibition	Potency
CN1CCN(C(=O)O[C@H]2c3nccnc3C(=O)N2c2ccc(Cl)cn2)CC1	-5.81% [at 52.9 µM]	
N#CCCC#N	-0.295%	
CN1CCC(O)(c2ccc(F)cc2)C(C(=O)c2ccc(F)cc2)C1 (stereo unspecified)	1.99% [at 52.9 µM]	
Fc1cc(Br)ccc1CBr	3.41% [at 52.9 µM]	
CC(=O)CCc1ccc2c(c1)OCO2	2.37%	
CCCCOC(=O)c1ccccc1C(=O)O	2.48%	
CCC1(c2ccccc2)C(=O)NC(=O)NC1=O	1.31%	
c1coc(-c2nc3ccccc3[nH]2)c1		28.3 µM (active)
N#CC(O)c1ccccc1 (stereo unspecified)	4.51%	
CC(C(O)c1ccccc1)N(C)C/C=C/c1ccccc1 (stereo unspecified)	-0.0509% [at 52.9 µM]	
COP(N)(=S)Oc1ccccc1C(=O)OC(C)C (stereo unspecified)	10.8%	
CCCCc1c(C)nc(NCC)[nH]c1=O	-11.1%	
CC1CN1P(=O)(N1CC1C)N1CC1C (stereo unspecified)	3.71%	
COc1cc(OC)nc(NC(=O)NS(=O)(=O)c2ncccc2OCC(F)(F)F)n1	-1.36%	
C1CCC(C2CCCCC2)CC1	1.22%	
CCS(=O)(=O)CCSP(=O)(OC)OC	4.6%	
C#CCN1C(=O)COc2cc(F)c(N3C(=O)C4=C(CCCC4)C3=O)cc21	-11.1%	
CC1CCCCC1NC(=O)Nc1ccccc1 (stereo unspecified)		35.6 µM (active)
NC(=S)C(N)=S	-0.9%	

system: not listed separately; experiment: qHTS assay to identify small molecule agonists of the constitutive androstane receptor (CAR) signaling pathway - cell viability counter screen (AID 1224836); conditions: HepG2-CYP2B6-hCAR viability, CellTiter-Fluor, 23 h, PK11195 added to every well; series mostly up to 92.4 µM; viability change, negative = cytotoxic: at the top concentration; note: nearly all actives have a fitted effect of over 45% in size
Outline: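 Multiplexed viability check: HepG2-CYP2B6-hCAR cells, 15-point compound dosing, 0.75 uM PK11195 final, 23 h at 37 C, CellTiter-Fluor fluorescence.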

Compound	viability change, negative = cytotoxic	Potency
CCc1cc2c(s1)-n1c(C)nnc1CN=C2c1ccccc1Cl	8.46% [at 42.5 µM]	
CNNC	4.82%	
COc1cccc2c1cc([N+](=O)[O-])c1c(C(=O)O)cc3c(c12)OCO3		27.3 µM (active)
CC(N)=S	0.166%	
CCCSC(=O)N(CCC)CCC	0.535%	
CCN(Cc1ccc(Cl)nc1)/C(=C/[N+](=O)[O-])NC	-1.64% [at 42.5 µM]	
NC1=NC(=O)C(c2ccccc2)O1 (stereo unspecified)	1.79% [at 42.5 µM]	
O=C(CCN1CC1)OCC(CO)(COC(=O)CCN1CC1)COC(=O)CCN1CC1	-1.37%	
CCOC(=O)N(C)C(=O)CSP(=S)(OCC)OCC	7.79%	
CCCCOC(=O)c1ccccc1N	4.14%	
COc1cc(OC)nc(NC(=O)NS(=O)(=O)c2ncccc2C(=O)N(C)C)n1	6%	
COC(=O)C(c1ccccc1)C1CCCCN1 (stereo unspecified)	0.165%	
ClC(Cl)(Cl)C(Cl)(Cl)Cl	2.81%	
CCOP(=S)(OCC)SCSP(=S)(OCC)OCC	5.12%	
CC(=O)Nc1cc([As](=O)(O)O)ccc1O	1.7% [at 42.5 µM]	
CNC(=O)N(C)c1nc2ccccc2s1	6.78%	
COc1cc(OC)nc(Sc2cccc(Cl)c2C(=O)O)n1	-7.4%	
Nc1cc(Cl)ccc1O	-7.69%	
CCC(=O)C(CCN(C)C)(c1ccccc1)c1ccccc1	-10.5% [at 42.5 µM]	

Compound	viability change, negative = cytotoxic	Potency
CN1CCN(C(=O)O[C@H]2c3nccnc3C(=O)N2c2ccc(Cl)cn2)CC1	-7.39% [at 42.5 µM]	
N#CCCC#N	9.51%	
CN1CCC(O)(c2ccc(F)cc2)C(C(=O)c2ccc(F)cc2)C1 (stereo unspecified)	4.33% [at 42.5 µM]	
Fc1cc(Br)ccc1CBr	1.82% [at 42.5 µM]	
CC(=O)CCc1ccc2c(c1)OCO2	7.99%	
CCCCOC(=O)c1ccccc1C(=O)O	-1.62%	
CCC1(c2ccccc2)C(=O)NC(=O)NC1=O	4.76%	
c1coc(-c2nc3ccccc3[nH]2)c1	-2.71%	
N#CC(O)c1ccccc1 (stereo unspecified)	5.31%	
CC(C(O)c1ccccc1)N(C)C/C=C/c1ccccc1 (stereo unspecified)	-2.1% [at 42.5 µM]	
COP(N)(=S)Oc1ccccc1C(=O)OC(C)C (stereo unspecified)	5.06%	
CCCCc1c(C)nc(NCC)[nH]c1=O	-4.93%	
CC1CN1P(=O)(N1CC1C)N1CC1C (stereo unspecified)	-0.795%	
COc1cc(OC)nc(NC(=O)NS(=O)(=O)c2ncccc2OCC(F)(F)F)n1	0.234%	
C1CCC(C2CCCCC2)CC1	-6.63%	
CCS(=O)(=O)CCSP(=O)(OC)OC	0.489%	
C#CCN1C(=O)COc2cc(F)c(N3C(=O)C4=C(CCCC4)C3=O)cc21	2.61%	
CC1CCCCC1NC(=O)Nc1ccccc1 (stereo unspecified)	-0.61%	
NC(=S)C(N)=S	10.4%	
